# Measured values reported in the OligoGym collection.
# Target: GPAA1
# Experiment: pooled miR-30 sensor sort-seq; sequence = guide strand
# Settings: shRNA
# Further: reference of the scale not given here.
row,Sequence,sensor-assay potency score (higher = more potent)
1,TTCCGGGAGAAACTCTGCGTGT,-1.01
2,TTCTCCGACATGTAAGTGCGCT,-0.864
3,TAGCGCTGCCAGGAAGAGCTGC,-1.02
4,TTGAGCTTGCGGAACATGCCCT,-0.132
5,TATAGCGCTCGTGGGTCTCATC,-1.61
6,TAGCTCAGCACGCACAACGGCG,-1.38
7,TGAGCTTGCGGAACATGCCCTC,-0.336

# Target: GPATCH3
# Experiment: as above
# Settings: shRNA
row,Sequence,sensor-assay potency score (higher = more potent)
1,TCTGTCATAGTACACACTCATG,-1.69
2,TATTTCTTCACCCTCTGCTGTA,-0.595
3,TAAAATAGCTCCGTAAATGGGC,-0.362
4,TTAGGGCAGAGTTAGGAGCGGC,-0.764
5,TTGAGCTCAATCTCCTCCTCAA,0.169
6,TAAGCCTCTGAGCTTGAGCCAA,-0.945
7,TGTACACACAAGCTCTTCCTGC,-0.536
8,TTAGAGACCAAAGACAAGCGGT,0.0667
9,TTCCGTGACGTCGCACACCCAA,-0.81
10,TAAAACACCAGGCCAGAGCCAC,-0.98
